We go through ten molecules from PubChem BioAssay.

The nature of test [1]: inhibitors of TNFa-induced NFkB p65 translocation, primary screen, imaging, HUVEC, MLSMR starter and 10KST1 sets (AID 438;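 active means inhibition above 20% together with a positive visual image hit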;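 further: compound added about 3h40 before a 20 min TNFalpha stimulation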;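 on inhibition: signal is the nuclear over cytoplasmic p65 intensity ratio per well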). Conditions: HUVEC TNFa-induced p65 nuclear translocation; cell count: measured here: nuclei count (cytotoxicity indicator), at 2.08 µM; inhibition: at 2 µM, stronger effect = higher value, 0% TNFa-plus-vehicle, 100% no-TNFa wells.
Test [2] in a line: reduction of polyQ htt aggregates in cells – imaging, exon1htt(103Q)mCFP cells, high-content imaging, primary screen (AID 483;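 active means visual image review flags a hit and inhibition of aggregation exceeds 20%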;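 further: compound exposure lasted 3 days before fixation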;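 on nuclei count: percent of the per-plate median nuclei count of sample wells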). Conditions: exon1htt(103Q)mCFP cell line, aggregate imaging, at 2 µM; inhibition of aggregation: stronger effect = higher value; nuclei count: measured here: cell count, toxicity.
The nature of test [3]: endothelial E-selectin expression blockers – imaging, HUVEC, immunofluorescence, MLSMR starter and 10KST1 sets, primary screen (AID 487;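 active means visually confirmed hit in the image check and inhibition above 20%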;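 on inhibition: signal is fraction of cell area covered by stained E-selectin grains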;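 on nuclei count: 100% = median nuclei count of all wells on the same plate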). Conditions: HUVEC TNFalpha-induced E-selectin immunofluorescence imaging, at 2 µM; inhibition: stronger effect = higher value; nuclei count: measured here: cell number, toxicity.
Test [4] is described as follows: Primary imaging screen for DUSP6 inhibitors that restore phospho-Erk in transfected HeLa cells, chemical complementation (AID 609;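 active means compounds giving at least 50% inhibition in the cell-based MKP-3 phosphatase rescue imaging test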;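 on inhibition: phospho-Erk level distribution per well compared with pooled transfected vehicle control wells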). The conditions noted are these: HeLa MKP-3 transfected, phospho-Erk imaging KS statistic, at 10 µM, cells stimulated with TPA for 15 min.
The target of test [5] is Dual specificity protein phosphatase 6 (Homo sapiens) (UniProt Q16828). Described as above. The conditions noted are these: HeLa MKP-3 transfected, phospho-Erk imaging KS statistic; at 10 µM; stronger effect = higher value; cells stimulated with TPA for 15 min.
For test [6], the target named is Voltage-gated potassium channel subunit beta-2 (Rattus norvegicus) (UniProt P62483). The test can be described thus: inhibitors of rat Kvbeta2 reductase activity – biochemical, NADPH fluorescence, primary screen (AID 622;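 active means fluorescence slope higher than the sample average by over 3 SD, cut at about -0.22 in these data, passing the limit was not always enough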;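 further: slope of raw intensity against log time taken from 70 to 1610 s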). Conditions: recombinant KvBeta, 4-cyanobenzaldehyde reduction, at 10 µM, stronger effect = higher value.
Test [7] shares this target. The test can be described thus: enhancers of rat Kvbeta2 NADPH turnover – biochemical, NADPH fluorescence, primary screen (AID 623;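 active means NADPH fluorescence slope more negative than the mean of all samples by about 3 SD, 99.7% confidence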;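 further: fluorescence intensity change per second fitted from 20 to 320 s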). The conditions noted are these: Recombinant KvBeta, NADPH fluorescence decrease slope, 10 min; at 10 µM; stronger effect = lower value.
Test [8] deals with Alpha-2C adrenergic receptor (Homo sapiens) (UniProt P18825). Kind of test: compounds altering alpha2C-coupled GIRK flux – cell-based, HEK293 alpha2C/GIRK1/2, thallium flux, primary screen (AID 624;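 active means fluorescence slope after compound addition differing from the mean of all screened samples at 99.7% confidence, in either direction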;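 further: slope of fluorescence ratio to pre-addition baseline per second over 15 to 24 s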). The conditions noted are these: thallium flux BTC fluorescence, at 10 µM, actives lie on both sides.
The nature of test [9]: inhibitors of larval lipid processing in zebrafish, primary screen, whole organism, PED6 fluorescence, gall bladder and intestine (AID 686;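 active means a full or partial loss of lipid-probe fluorescence in the fish gall bladder, intestine or both, judged by eye; inactive means no fluorescence loss, or compound toxic to the fish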;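 further: larvae 5 to 7 days old with five fish per well; signal comes from phospholipase A2 cleavage of quenched PED6 carried via bile; overnight exposure to compound and PED6 before scoring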). Conditions: Zebrafish larvae PED6 lipid processing, fluorescence scoring; screened at 20 µM (by protocol).
The nature of test [10]: loss of swimming-algae plug formation – whole organism, Chlamydomonas reinhardtii, WT vs cilia-less mutant, absorbance, 96-well, primary screen (AID 463189).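 Further: 0% = wild type cc124 cells in DMSO and 100% = ciliumless bld1 mutant cells.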 The conditions noted are these: Chlamydomonas reinhardtii gravitaxis, OD600 absorbance, 2 days; at 10 µM; stronger effect = higher value.
Test [11] can be described thus: blockers of RIG-like receptor reporter activation – cell-based, Sendai virus stimulus, luciferase, 10K MLSCN set, TLR/RLR signaling modifier project, primary screen (AID 602276;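 active means inhibition at or above 50% at 10 µM; inactive means inhibition below 50%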;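 further: firefly luciferase from ISG56 promoter only with Renilla not read in this screen; 0% = Sendai virus plus DMSO and 100% = medium plus DMSO without virus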). The conditions noted are these: HEK293 RL24 IRF3 luciferase reporter, at 10 µM, stronger effect = higher value.
Test [12] can be described thus: TLR3 IRF3 reporter activation blockers – cell-based, poly I:C stimulus, luciferase, 10K MLSCN set, primary screen (AID 602277;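 active means inhibition of the reporter signal at or above 50%; inactive means inhibition below 50%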). Conditions: HEK293-TLR3 RL24 IRF3 luciferase reporter, at 10 µM, stronger effect = higher value.
[13] abbreviates: measured here: cell density z-score.
The mark [14] stands for this setting: measured here: nuclear c-Myc green intensity z-score.
[15] abbreviates: measured here: nuclear pErk red intensity z-score, stronger effect = higher value.

Several values for one entry are separate records, joined by “and”; a condition that tells them apart may be missing. Equal entries are not always repeated. Activity calls are given as the source filed them.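 How the source made its calls, unless noted: active means inhibition at or above 50% relative to wild type and mutant plate controls; inactive means inhibition below 50%.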

Alpha-2C adrenergic receptor (Homo sapiens), sequence (P18825 whole entry, looked up): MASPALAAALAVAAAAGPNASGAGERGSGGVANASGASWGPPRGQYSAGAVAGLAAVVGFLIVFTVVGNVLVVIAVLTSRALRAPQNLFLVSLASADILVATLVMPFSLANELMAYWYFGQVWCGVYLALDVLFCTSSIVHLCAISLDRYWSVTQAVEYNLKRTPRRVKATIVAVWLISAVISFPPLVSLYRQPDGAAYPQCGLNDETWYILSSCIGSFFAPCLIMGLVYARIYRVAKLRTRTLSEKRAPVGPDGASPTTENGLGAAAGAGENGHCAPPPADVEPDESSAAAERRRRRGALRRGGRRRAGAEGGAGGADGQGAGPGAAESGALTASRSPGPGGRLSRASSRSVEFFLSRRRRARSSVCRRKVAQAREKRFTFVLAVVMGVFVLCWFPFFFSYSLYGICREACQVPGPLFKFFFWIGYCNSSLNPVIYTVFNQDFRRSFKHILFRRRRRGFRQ
Voltage-gated potassium channel subunit beta-2 (Rattus norvegicus), sequence (P62483 whole entry, looked up): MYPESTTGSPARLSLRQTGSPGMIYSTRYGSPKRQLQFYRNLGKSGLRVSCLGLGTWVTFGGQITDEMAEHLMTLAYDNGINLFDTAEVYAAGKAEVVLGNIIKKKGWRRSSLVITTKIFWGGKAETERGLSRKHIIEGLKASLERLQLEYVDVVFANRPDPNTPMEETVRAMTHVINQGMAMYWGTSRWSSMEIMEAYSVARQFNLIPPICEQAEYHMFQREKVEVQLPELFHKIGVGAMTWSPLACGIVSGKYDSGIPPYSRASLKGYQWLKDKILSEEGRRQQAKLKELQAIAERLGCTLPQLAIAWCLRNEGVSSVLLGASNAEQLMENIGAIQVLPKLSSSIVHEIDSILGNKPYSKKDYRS
Dual specificity protein phosphatase 6 (Homo sapiens), sequence (Q16828 whole entry, looked up): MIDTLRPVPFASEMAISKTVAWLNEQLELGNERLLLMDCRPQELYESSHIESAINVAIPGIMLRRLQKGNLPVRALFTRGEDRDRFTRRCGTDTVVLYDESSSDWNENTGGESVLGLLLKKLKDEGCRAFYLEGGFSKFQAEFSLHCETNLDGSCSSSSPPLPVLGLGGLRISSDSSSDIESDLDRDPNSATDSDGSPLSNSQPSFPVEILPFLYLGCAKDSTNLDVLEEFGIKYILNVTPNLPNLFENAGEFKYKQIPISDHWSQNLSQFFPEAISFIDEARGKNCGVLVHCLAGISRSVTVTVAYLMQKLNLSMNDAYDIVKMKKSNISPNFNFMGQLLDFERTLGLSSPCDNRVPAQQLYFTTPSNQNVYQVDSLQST

With `COC(=O)c1ccc(C2NC(C(=O)O)CS2)cc1` (stereo not given), the cell count in [1] worked out at 652. Also, the inhibition in test [1] is -14.6% (inactive); in [3], -8.7% (inactive); in test [5], -9.66% (inactive); in test [10], 5.15% (inactive); in test [11], 14.2% (inactive); in [12], 18.9% (inactive). The inhibition of aggregation in [2] is 3.9% (inactive). The nuclei count in test [2] came out at 107%; in [3] it was 139%. In addition, the z-score in [4] (setting [13]) is -0.228; in test [4] (setting [14]), -1.99; in [4] (setting [15]), -1.57. In [6], the fluorescence slope is -0.4 (inactive). Also, the NADPH fluorescence slope in test [7] was -2.2e-05 (inactive). For the same molecule, the slope in [8] was 0.00581 (inactive). For the same molecule, the call in test [9] was inactive.

For the molecule `OC[C@H]1O[C@@H](n2cnc3c(Nc4ccccc4)ncnc32)[C@H](O)[C@@H]1O`, in test [1], the cell count was determined as 606. Moreover, the inhibition in test [1] is -3.3% (inactive); in test [3] it was -19.9% (inactive); in test [5], -0.828% (inactive); in test [10], -14.4% (inactive); in test [11] it was -32.6% (inactive); in test [12], -55.1% (inactive). For the same molecule, the inhibition of aggregation in [2] was 17.1% (inactive). The nuclei count in test [2] worked out at 104%; in [3] it was 107%. Besides, the z-score in [4] (setting [13]) is 1.07; in test [4] (setting [14]) it was -1.93; in [4] (setting [15]) it was -0.432. Besides, the fluorescence slope in [6] was -0.459 (inactive). Also, the NADPH fluorescence slope in [7] is -4.6e-05 (inactive). In addition, the slope in test [8] is 0.00784 (inactive). Moreover, the result in test [9] was inactive.

`CC(NCCc1ccc(O)cc1)C(O)c1ccc(O)cc1` (stereo not given): in test [1], the cell count stood at 713. The inhibition in test [1] is -4.6% (inactive); in [3], -109% (inactive); in [5], 1.48% (inactive); in test [10], 4.91% (inactive); in test [11], 7.45% (inactive); in [12], 39.2% (inactive). In test [2], the inhibition of aggregation is -2.5% (inactive). The nuclei count in test [2] was 107%; in [3], 123%. The results for the z-score in test [4] (setting [13]), in [4] (setting [14]) and in test [4] (setting [15]) were 0.779, 0.516 and -1.29, respectively. The fluorescence slope in test [6] is -0.474 (inactive). The NADPH fluorescence slope in [7] was -9.7e-05 (inactive). Besides, the slope in test [8] is 0.00504 (inactive). Further, the result in [9] was inactive.

Turning to `O=C(NC1(C(F)(F)F)C(=O)Nc2c1c(=O)[nH]c(=O)n2Cc1ccco1)C1CCCCC1` (stereo not given), the cell count in test [1] turned out to be 463. Moreover, the inhibition in test [1] was 4.1% (inactive); in [3], -64.3% (inactive); in test [5], 3.5% (inactive); in test [10], 30.9% (inactive); in test [11] it was 12.9% (inactive); in test [12], 19.7% (inactive). Moreover, the inhibition of aggregation in [2] is -6.3% (inactive). Also, the results for the nuclei count in test [2] and in [3] were 116% and 112%, respectively. The z-score was -1.32 in [4] (setting [13]), 1.09 in test [4] (setting [14]) and 0.0354 in test [4] (setting [15]). Further, in test [6], the fluorescence slope was -0.49 (inactive). Further, in test [7], the NADPH fluorescence slope is 1.3e-05 (inactive). Also, the slope in test [8] was 0.00536 (inactive). In addition, the result in [9] was inactive.

Turning to `CN1CCc2c(sc3c2c(=O)n(-c2ccccc2)c2nnc(SCc4ccccc4)n32)C1`, the cell count in test [1] was determined as 562. The inhibition in test [1] was -16.1% (inactive); in test [3], -95.1% (inactive); in [5], 3.66% (inactive); in test [10], 5.3% (inactive); in test [11] it was -12.4% (inactive); in [12], 98.5% (active). In addition, the inhibition of aggregation in test [2] was 8.3% (inactive). In addition, the nuclei count was found to be 116% in [2] and 142% in test [3]. Moreover, the z-score in test [4] (setting [13]) is 0.865; in test [4] (setting [14]), -2.08; in test [4] (setting [15]) it was -0.239. Also, the fluorescence slope in [6] was -0.563 (inactive). The NADPH fluorescence slope in [7] is -1.4e-05 (inactive). In addition, the slope in test [8] is 0.00449 (inactive). For the same molecule, the result in [9] was inactive.

Take `CCn1cc(C(=O)NCc2ccco2)c(=O)c2cc(F)c(N3CCN(C(=O)c4ccco4)CC3)cc21`: in test [1], the cell count is 380. Moreover, the inhibition in test [1] was 16.3% (inactive); in [3] it was -117% (inactive); in [5], 19.4% (inactive); in test [10], -7.6% (inactive); in test [11], 14.3% (inactive); in test [12], 13.7% (inactive). In test [2], the inhibition of aggregation was 13.6% (inactive). In addition, the nuclei count is 99.3% in [2] and 118% in [3]. Besides, the z-score in test [4] (setting [13]) is 2.14; in [4] (setting [14]) it was -0.717; in test [4] (setting [15]) it was 0.644. Also, the fluorescence slope in test [6] is -0.279 (inactive). For the same molecule, in test [7], the NADPH fluorescence slope is 2.6e-05 (inactive). Moreover, the slope in test [8] is 0.00489 (inactive). Also, the result in test [9] was inactive.

With `CCCCN(CCCC)CCCOC(=O)c1ccc(N)cc1`, the cell count in test [1] was 680. The inhibition in test [1] was -1.8% (inactive); in test [3], -60.2% (inactive); in [5], -4.44% (inactive); in test [10], 12.6% (inactive); in [11], -12.8% (inactive); in test [12], 56.3% (active). Besides, the inhibition of aggregation in test [2] is 7.7% (inactive). Also, the nuclei count in [2] worked out at 97.6%; in test [3], 130%. In addition, the z-score is -0.857 in test [4] (setting [13]), -0.989 in test [4] (setting [14]) and 0.993 in [4] (setting [15]). The fluorescence slope in [6] is -0.511 (inactive). Further, the NADPH fluorescence slope in test [7] was -5.7e-05 (inactive). Moreover, in test [8], the slope was 0.00529 (inactive). In addition, the result in test [9] was inactive.

In the case of `CN1CCC(=C2c3ccccc3CC(=O)c3sccc32)CC1`, the cell count in test [1] worked out at 641. The inhibition in test [1] was 5.3% (inactive); in test [3], -56.9% (inactive); in test [5], 10.2% (inactive); in test [10], -11.3% (inactive) and 22.8% (inactive); in test [11], -1.65% (inactive); in [12] it was 51.2% (active). Also, the inhibition of aggregation in [2] was 5.4% (inactive). Moreover, the nuclei count came out at 97.7% in [2] and 126% in [3]. Also, the z-score in test [4] (setting [13]) is 2.91; in test [4] (setting [14]), 0.175; in test [4] (setting [15]), -2.59. Besides, in [6], the fluorescence slope is -0.5 (inactive). Also, in [7], the NADPH fluorescence slope was -6.2e-05 (inactive). Also, in [8], the slope is 0.00525 (inactive). Besides, the molecule was called inactive in test [9].

`CCc1ccccc1NC(=O)CSC1=C(C#N)C(c2ccc(O)c(OC)c2)C2=C(CCCC2=O)N1` (stereo not given): in test [1], the cell count worked out at 554. Besides, the inhibition was -8.4% (inactive) in test [1]; -146% (inactive) in test [3]; 13.2% (inactive) in [5]; 22.1% (inactive) in [10]; 18.6% (inactive) in test [11]; 20% (inactive) in [12]. Moreover, in [2], the inhibition of aggregation is -29.5% (inactive). Further, the nuclei count in test [2] is 109%; in test [3], 137%. Besides, the results for the z-score in [4] (setting [13]), in test [4] (setting [14]) and in [4] (setting [15]) were -0.0849, -0.0258 and 0.52, respectively. In addition, in [6], the fluorescence slope is -0.422 (inactive). For the same molecule, in test [7], the NADPH fluorescence slope was -3.5e-05 (inactive). The slope in test [8] is 0.00571 (inactive). In test [9], the molecule was classed as inactive.

For the molecule `CCCCOc1ccc(-c2nnc(N)s2)cc1`, the cell count in test [1] is 634. The inhibition in test [1] was -17.7% (inactive); in test [3], -23.7% (inactive); in test [5], -15% (inactive); in test [10] it was 2.26% (inactive); in test [11], -42.6% (inactive); in [12], -89.4% (inactive). Moreover, in test [2], the inhibition of aggregation was -7.4% (inactive). Further, the nuclei count is 104% in [2] and 146% in test [3]. Besides, the z-score is -0.283 in test [4] (setting [13]), 0.709 in test [4] (setting [14]) and 0.136 in test [4] (setting [15]). Also, the fluorescence slope in test [6] was -0.405 (inactive). Also, in test [7], the NADPH fluorescence slope was -6.4e-05 (inactive). Besides, in test [8], the slope was 0.00759 (inactive). Besides, the molecule was classed as inactive in [9].
